# Experimental data as given in PubChem BioAssay AID1159580 (chemical genetic matrix, 2015).
# Values joined by “and” are separate entries in the source; they are usually repeats but may differ in a detail not shown here. Identical values can stand only once. About 2,000 (36%) of roughly 5,500 compounds were called active. Inconclusive results (about 18%) are left out. Rule as the data show it: active = normalized growth mostly below about 0.91 (no sharp cut-off); inconclusive = no clear call, values can overlap the other calls; inactive = mostly above about 0.92. The list shows a part of the results.
# Assay: chemical genetic growth profiling, strain panel (AID 1159580);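 also: tested at 20 µM; growth read once vehicle control cultures reached saturation at 30 °C; 1 = growth at the plate median or of vehicle wells; lower values mean less growth of the strain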
# Conditions: growth OD
smiles,measurement,setting,value
CNc1ccccc1C(=O)O,normalized growth,"S. cerevisiae deletion strains, locus YBR021W, strain FUR4, stronger effect = lower value",0.955 (inactive)
same,normalized growth,"S. cerevisiae deletion strains, locus YBR229C, strain ROT2, stronger effect = lower value",1 (inactive)
same,normalized growth,"S. cerevisiae deletion strains, locus YCL029C, strain bik1, stronger effect = lower value",1.01 (inactive)
same,normalized growth,"S. cerevisiae deletion strains, locus YDL035C, strain GPR1, stronger effect = lower value",1.02 (inactive)
same,normalized growth,"S. cerevisiae deletion strains, locus YDL074C, strain BRE1, stronger effect = lower value",1.03 (inactive)
same,normalized growth,"S. cerevisiae deletion strains, locus YDL101C, strain DUN1, stronger effect = lower value",1.02 (inactive)
same,normalized growth,"S. cerevisiae deletion strains, locus YDL185W, strain tfp1, stronger effect = lower value",1 (inactive)
same,normalized growth,"S. cerevisiae deletion strains, locus YDL192W, strain arf1, stronger effect = lower value",0.996 (inactive)
same,normalized growth,"S. cerevisiae deletion strains, locus YDR101C, strain arx1, stronger effect = lower value",1 (inactive)
same,normalized growth,"S. cerevisiae deletion strains, locus YDR150W, strain NUM1, stronger effect = lower value",0.997 (inactive)
same,normalized growth,"S. cerevisiae deletion strains, locus YDR162C, strain NBP2, stronger effect = lower value",1.05 (inactive)
same,normalized growth,"S. cerevisiae deletion strains, locus YDR318W, strain mcm21, stronger effect = lower value",0.998 (inactive)
same,normalized growth,"S. cerevisiae deletion strains, locus YDR388W, stronger effect = lower value",1 (inactive)
same,normalized growth,"S. cerevisiae deletion strains, locus YDR502C, strain sam2, stronger effect = lower value",1.02 (inactive)
same,normalized growth,"S. cerevisiae deletion strains, locus YEL061C, strain CIN8, stronger effect = lower value",1 (inactive)
same,normalized growth,"S. cerevisiae deletion strains, locus YER110C, stronger effect = lower value",1.02 (inactive)
same,normalized growth,"S. cerevisiae deletion strains, locus YER155C, strain BEM2, stronger effect = lower value",0.973 (inactive)
same,normalized growth,"S. cerevisiae deletion strains, locus YER167W, strain BCK2, stronger effect = lower value",1 (inactive)
same,normalized growth,"S. cerevisiae deletion strains, locus YGL078C, strain dbp3, stronger effect = lower value",0.981 (inactive)
same,normalized growth,"S. cerevisiae deletion strains, locus YGL086W, strain mad1, stronger effect = lower value",0.989 (inactive)
same,normalized growth,"S. cerevisiae deletion strains, locus YGL248W, strain PDE1, stronger effect = lower value",1.03 (inactive)
same,normalized growth,"S. cerevisiae deletion strains, locus YGR135W, strain pre9, stronger effect = lower value",1 (inactive)
same,normalized growth,"S. cerevisiae deletion strains, locus YGR229C, strain SMI1, stronger effect = lower value",1 (inactive)
same,normalized growth,"S. cerevisiae deletion strains, locus YGR252W, strain gcn5, stronger effect = lower value",1.02 (inactive)
same,normalized growth,"S. cerevisiae deletion strains, locus YHR030C, strain SLT2, stronger effect = lower value",1.01 (inactive) and 0.862 (inactive)
same,normalized growth,"S. cerevisiae deletion strains, locus YHR079C, strain IRE1 (second series), stronger effect = lower value",0.986 (inactive)
same,normalized growth,"S. cerevisiae deletion strains, locus YHR079C, strain IRE1, stronger effect = lower value",0.873 (inactive)
same,normalized growth,"S. cerevisiae deletion strains, locus YHR094C, strain hxt1, stronger effect = lower value",1 (inactive)
same,normalized growth,"S. cerevisiae deletion strains, locus YHR129C, strain ARP1, stronger effect = lower value",1.01 (inactive)
same,normalized growth,"S. cerevisiae deletion strains, locus YHR200W, strain rpn10, stronger effect = lower value",1.01 (inactive)
same,normalized growth,"S. cerevisiae deletion strains, locus YIL066C, strain RNR3, stronger effect = lower value",1.04 (inactive)
same,normalized growth,"S. cerevisiae deletion strains, locus YIL073C, strain SPO22, stronger effect = lower value",1.09 (inactive)
same,normalized growth,"S. cerevisiae deletion strains, locus YIL125W, strain kgd1, stronger effect = lower value",0.969 (inactive)
same,normalized growth,"S. cerevisiae deletion strains, locus YIR030C, strain dcg1, stronger effect = lower value",1.01 (inactive)
same,normalized growth,"S. cerevisiae deletion strains, locus YJL095W, strain BCK1, stronger effect = lower value",1.05 (inactive) and 0.875 (active)
same,normalized growth,"S. cerevisiae deletion strains, locus YJL134W, strain LCB3, stronger effect = lower value",1 (inactive)
same,normalized growth,"S. cerevisiae deletion strains, locus YJL168C, strain set2, stronger effect = lower value",0.996 (inactive)
same,normalized growth,"S. cerevisiae deletion strains, locus YJL187C, strain SWE1 (second series), stronger effect = lower value",1.02 (inactive)
same,normalized growth,"S. cerevisiae deletion strains, locus YJR043C, strain POL32, stronger effect = lower value",1.01 (inactive)
same,normalized growth,"S. cerevisiae deletion strains, locus YJR066W, strain TOR1, stronger effect = lower value",0.842 (inactive)
same,normalized growth,"S. cerevisiae deletion strains, locus YKL009W, strain mrt4, stronger effect = lower value",0.972 (inactive)
same,normalized growth,"S. cerevisiae deletion strains, locus YKL068W, stronger effect = lower value",0.967 (inactive)
same,normalized growth,"S. cerevisiae deletion strains, locus YKL085W, strain MDH1 (second series), stronger effect = lower value",0.985 (inactive)
same,normalized growth,"S. cerevisiae deletion strains, locus YKL085W, strain MDH1, stronger effect = lower value",0.985 (inactive)
same,normalized growth,"S. cerevisiae deletion strains, locus YKR001C, strain vps1, stronger effect = lower value",1 (inactive)
same,normalized growth,"S. cerevisiae deletion strains, locus YLR039C, strain RIC1, stronger effect = lower value",1.03 (inactive)
same,normalized growth,"S. cerevisiae deletion strains, locus YLR058C, strain SHM2, stronger effect = lower value",1.02 (inactive)
same,normalized growth,"S. cerevisiae deletion strains, locus YLR102C, strain apc9, stronger effect = lower value",1 (inactive)
same,normalized growth,"S. cerevisiae deletion strains, locus YLR113W, strain HOG1, stronger effect = lower value",0.78 (active)
same,normalized growth,"S. cerevisiae deletion strains, locus YLR262C, strain YPT6, stronger effect = lower value",1.06 (inactive)
same,normalized growth,"S. cerevisiae deletion strains, locus YLR268W, strain sec22, stronger effect = lower value",0.993 (inactive)
same,normalized growth,"S. cerevisiae deletion strains, locus YLR330W, strain CHS5, stronger effect = lower value",1.02 (inactive)
same,normalized growth,"S. cerevisiae deletion strains, locus YLR342W, strain FKS1 (second series), stronger effect = lower value",1.02 (inactive)
same,normalized growth,"S. cerevisiae deletion strains, locus YLR371W, strain rom2, stronger effect = lower value",0.995 (inactive)
same,normalized growth,"S. cerevisiae deletion strains, locus YLR418C, strain cdc73, stronger effect = lower value",1.08 (inactive)
same,normalized growth,"S. cerevisiae deletion strains, locus YML016C, strain PPZ1, stronger effect = lower value",1.01 (inactive)
same,normalized growth,"S. cerevisiae deletion strains, locus YML032C, strain rad52, stronger effect = lower value",1.02 (inactive)
same,normalized growth,"S. cerevisiae deletion strains, locus YML124C, strain tub3, stronger effect = lower value",1.01 (inactive)
same,normalized growth,"S. cerevisiae deletion strains, locus YMR078C, strain ctf18, stronger effect = lower value",1 (inactive)
same,normalized growth,"S. cerevisiae deletion strains, locus YMR223W, strain ubp8, stronger effect = lower value",1.01 (inactive)
same,normalized growth,"S. cerevisiae deletion strains, locus YMR263W, strain SAP30, stronger effect = lower value",1.02 (inactive)
same,normalized growth,"S. cerevisiae deletion strains, locus YMR307W, strain GAS1, stronger effect = lower value",1.08 (inactive)
same,normalized growth,"S. cerevisiae deletion strains, locus YNL067W, strain RPL9B, stronger effect = lower value",1.01 (inactive)
same,normalized growth,"S. cerevisiae deletion strains, locus YNL183C, strain NPR1, stronger effect = lower value",0.822 (active)
same,normalized growth,"S. cerevisiae deletion strains, locus YNL233W, strain BNI4, stronger effect = lower value",1.02 (inactive)
same,normalized growth,"S. cerevisiae deletion strains, locus YNL250W, strain rad50, stronger effect = lower value",0.994 (inactive)
same,normalized growth,"S. cerevisiae deletion strains, locus YNL271C, strain bni1, stronger effect = lower value",0.989 (inactive)
same,normalized growth,"S. cerevisiae deletion strains, locus YNL298W, strain CLA4, stronger effect = lower value",1.01 (inactive)
same,normalized growth,"S. cerevisiae deletion strains, locus YNL307C, strain MCK1, stronger effect = lower value",0.993 (inactive)
same,normalized growth,"S. cerevisiae deletion strains, locus YNR052C, strain pop2, stronger effect = lower value",1 (inactive)
same,normalized growth,"S. cerevisiae deletion strains, locus YOL012C, strain htz1",1.68 (inactive)
same,normalized growth,"S. cerevisiae deletion strains, locus YOL147C, strain pex11, stronger effect = lower value",0.999 (inactive)
same,normalized growth,"S. cerevisiae deletion strains, locus YOR061W, strain CKA2, stronger effect = lower value",1.01 (inactive)
same,normalized growth,"S. cerevisiae deletion strains, locus YOR069W, strain VPS5, stronger effect = lower value",1.01 (inactive)
same,normalized growth,"S. cerevisiae deletion strains, locus YOR136W, strain idh2, stronger effect = lower value",1.01 (inactive)
same,normalized growth,"S. cerevisiae deletion strains, locus YOR144C, strain elg1, stronger effect = lower value",0.994 (inactive)
same,normalized growth,"S. cerevisiae deletion strains, locus YOR184W, strain ser1, stronger effect = lower value",1.01 (inactive)
same,normalized growth,"S. cerevisiae deletion strains, locus YOR231W, strain MKK1, stronger effect = lower value",0.884 (inactive)
same,normalized growth,"S. cerevisiae deletion strains, locus YOR316C, strain cot1, stronger effect = lower value",1.01 (inactive)
same,normalized growth,"S. cerevisiae deletion strains, locus YPL055C, strain LGE1, stronger effect = lower value",1.04 (inactive)
same,normalized growth,"S. cerevisiae deletion strains, locus YPL241C, strain CIN2, stronger effect = lower value",0.999 (inactive)
same,normalized growth,"S. cerevisiae deletion strains, locus YPL256C, strain CLN2, stronger effect = lower value",0.838 (inactive)
same,normalized growth,"S. cerevisiae deletion strains, locus YPR119W, strain clb2, stronger effect = lower value",0.995 (inactive)
same,normalized growth,"S. cerevisiae deletion strains, locus YPR141C, strain kar3, stronger effect = lower value",0.968 (inactive)
same,normalized growth,"S. cerevisiae deletion strains, locus YPR163C, strain tif3, stronger effect = lower value",0.998 (inactive)
same,normalized growth,"S. cerevisiae deletion strains, locus YPR167C, strain met16, stronger effect = lower value",1.02 (inactive)
same,normalized growth,"S. cerevisiae deletion strains, strain wtn01, stronger effect = lower value",1.01 (inactive)
same,normalized growth,"S. cerevisiae strains, strain wild type, stronger effect = lower value",1.01 (inactive)
